Measured values: the supplement of paper PMC8866396
± gives the standard deviation of the averaged measurements.

Columns and labels:
IL-6-GFP PC-9GR = experiment: cell viability (CCK-8 OD) relative to DMSO control (fraction of control); higher = more viable cells; settings: compound concentration: 10 uM; treatment time: 48 h
Summary of the method: (§1)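 Each well's viability is its CCK-8 optical density divided by that of the vehicle control well. The cells, PC-9 and PC-9GR lung cancer lines overexpressing IL-6-GFP from a lentiviral construct, were seeded at 3000 cells/well in 96-well plates and exposed for 48 h to each compound of a purchased 510-compound library at a final 10 μM, in two independent replicates.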

IL-6-GFP PC-9 = experiment: as above; settings: compound concentration: 10 uM; treatment time: 48 h
Summary of the method: as §1

SMILES | cell viability (IL-6-GFP PC-9GR) | cell viability (IL-6-GFP PC-9)
CS(=O)(=O)Nc1cc2occ(NC=O)c(=O)c2cc1Oc1ccccc1 [Iguratimod] | 1.46 ± 0.37 | 1.02 ± 0.19
CC(=O)Nc1cccc(-n2c(=O)n(C3CC3)c(=O)c3c(Nc4ccc(I)cc4F)n(C)c(=O)c(C)c32)c1 | 1.04 ± 0.14 | 0.791 ± 0.31
CC(=O)Oc1cccc2c1C(=O)c1c(OC(C)=O)cc(C(=O)O)cc1C2=O [Diacerein] | 1.14 ± 0.39 | 0.97 ± 0.034
Cc1ccc(Nc2nccc(N(C)c3ccc4c(C)n(C)nc4c3)n2)cc1S(N)(=O)=O.Cl | 0.886 ± 0.13 | 0.532 ± 0.1
CN1C(C(=O)Nc2ccccn2)=C(O)c2sc(Cl)cc2S1(=O)=O [Lornoxicam] | 0.71 ± 0.3 | 1.1 ± 0.23
CCOc1cc2ncc(C#N)c(Nc3ccc(OCc4ccccn4)c(Cl)c3)c2cc1NC(=O)/C=C/CN(C)C [Neratinib (HKI-272)] | 0.795 ± 0.045 | 0.506 ± 0.052
Cc1cncc(CN2CCC(=C3c4ccc(Cl)cc4CCc4cccnc43)CC2)c1.O=C(O)/C=C/C(=O)O [Rupatadine Fumarate] | 0.996 ± 0.05 | 1.16 ± 0.17
COc1cc(C2c3cc4c(cc3C(OC3OC5COC(c6cccs6)OC5C(O)C3O)C3COC(=O)C23)OCO4)cc(OC)c1O (configuration not stated) [Teniposide] | 0.0642 ± 0.047 | 0.121 ± 0.035
O=C(O)CCC(=O)c1ccc(-c2ccccc2)cc1 [Fenbufen] | 1 ± 0.06 | 1.08 ± 0.12
COc1ccc2cc1Oc1ccc(cc1)CC1c3cc(c(OC)cc3CCN1C)Oc1c(OC)c(OC)cc3c1C(C2)N(C)CC3 (configuration not stated) [Tetrandrine] | 1.15 ± 0.36 | 1.3 ± 0.043
CNC(=O)c1cc(Oc2ccc(NC(=O)Nc3ccc(Cl)c(C(F)(F)F)c3)c(F)c2)ccn1.O [Regorafenib Monohydrate] | 0.659 ± 0.32 | 0.21 ± 0.28
Nc1nnc(-c2cccc(Cl)c2Cl)c(N)n1 [Lamotrigine] | 1.12 ± 0.3 | 1.05 ± 0.16
Cn1cnc2c(F)c(Nc3ccc(Br)cc3F)c(C(=O)NOCCO)cc21 | 0.812 ± 0.043 | 1.2 ± 0.19
C/C=C(/C(=C/C)c1ccc(O)cc1)c1ccc(O)cc1 [Dienestrol] | 1.06 ± 0.025 | 1.16 ± 0.093
Nc1ccc(S(=O)(=O)Nc2ccnn2-c2ccccc2)cc1 [Sulfaphenazole] | 1.15 ± 0.36 | 1.29 ± 0.11
O=C(O)c1ccccc1Nc1cccc(C(F)(F)F)c1 [Flufenamic acid] | 1.15 ± 0.34 | 1.14 ± 0.15
CCc1cc2c(cc1N1CCC(N3CCOCC3)CC1)C(C)(C)c1[nH]c3cc(C#N)ccc3c1C2=O | 0.732 ± 0.081 | 0.584 ± 0.18
O=C(O)COc1nn(Cc2ccccc2)c2ccccc12 [Bendazac] | 1.85 ± 0.092 | 1.14 ± 0.11
CC(O)CO.CCOc1ccc(Cc2cc(C3OC(CO)C(O)C(O)C3O)ccc2Cl)cc1.O (configuration not stated) [Dapagliflozin propanediol monohydrate] | 1.07 ± 0.13 | 1.14 ± 0.11
CC12C=CC(=O)C=C1CCC1C3CC(O)C(O)(C(=O)CO)C3(C)CC(O)C12F (configuration not stated) [Triamcinolone] | 1.06 ± 0.13 | 0.805 ± 0.086
CCOC(=O)N1CCC(=C2c3ccc(Cl)cc3CCc3cccnc32)CC1 [Loratadine] | 1.12 ± 0.032 | 0.934 ± 0.18
O=C([O-])Cc1ccccc1Nc1c(Cl)cccc1Cl.[K+] [Diclofenac Potassium] | 1.25 ± 0.21 | 1.13 ± 0.18

SMILES | cell viability (IL-6-GFP PC-9GR) | cell viability (IL-6-GFP PC-9)
COc1cc(C(=O)NS(=O)(=O)c2ccccc2C)ccc1Cc1cn(C)c2ccc(NC(=O)OC3CCCC3)cc12 [Zafirlukast] | 1.31 ± 0.026 | 0.967 ± 0.023
CCC(C)C(=O)OC1CC(C)C=C2C=CC(C)C(CCC3CC(O)CC(=O)O3)C21 (configuration not stated) [Lovastatin] | 1.23 ± 0.028 | 0.619 ± 0.019
CN(C)CCN1C(=O)c2cccc3cc(N)cc(c23)C1=O [Amonafide] | 0.534 ± 0.025 | 0.425 ± 0.076
CCC(C)n1ncn(-c2ccc(N3CCN(c4ccc(OCC5COC(Cn6cncn6)(c6ccc(Cl)cc6Cl)O5)cc4)CC3)cc2)c1=O (configuration not stated) [Itraconazole] | 0.797 ± 0.19 | 0.269 ± 0.17
CCC(=O)OCC(=O)C1(OC(=O)CC)C(C)CC2C3CCC4=CC(=O)C=CC4(C)C3(Cl)C(O)CC21C (configuration not stated) [Beclomethasone dipropionate] | 0.987 ± 0.24 | 0.797 ± 0.12
CCOc1ccccc1OCCNC(C)Cc1ccc(OC)c(S(N)(=O)=O)c1 (configuration not stated) [Tamsulosin] | 1.37 ± 0.042 | 1.316 ± 0.0058
CC(=O)OCC1OC(n2ccc(=O)[nH]c2=O)C(OC(C)=O)C1OC(C)=O (configuration not stated) [uridine triacetate] | 1.59 ± 0.3 | 1.175 ± 0.0034
C=C1c2cccc(O)c2C(=O)C2=C(O)C3(O)C(=O)C(C(N)=O)=C(O)C(N(C)C)C3C(O)C12.Cl (configuration not stated) [Methacycline HCl] | 0.894 ± 0.32 | 1 ± 0.072
COc1ccc2cc1Oc1ccc(cc1)CC1c3cc(c(OC)cc3CCN1C)Oc1c(O)c(OC)cc3c1C(C2)N(C)CC3 (configuration not stated) [Fangchinoline] | 1.18 ± 0.33 | 1.09 ± 0.13
CC(=O)OC(C)OC(=O)C(C)c1ccc(-c2ccccc2)c(F)c1 (configuration not stated) [Flurbiprofen Axetil] | 1.17 ± 0.29 | 1.16 ± 0.038
O.S=c1nc[nH]c2nc[nH]c12 [6-Mercaptopurine (6-MP) Monohydrate] | 0.92 ± 0.11 | 0.978 ± 0.19
CCC(=O)OC1(C(=O)SCF)C(C)CC2C3CC(F)C4=CC(=O)C=CC4(C)C3(F)C(O)CC21C (configuration not stated) [Fluticasone propionate] | 1.06 ± 0.43 | 0.821 ± 0.024
CCc1nc(C(N)=O)c(Nc2ccc(N3CCC(N4CCN(C)CC4)CC3)c(OC)c2)nc1NC1CCOCC1 [Gilteritinib (ASP2215)] | 0.333 ± 0.021 | 0.315 ± 0.11
O=c1c(-c2ccc(O)cc2)coc2cc(O)cc(O)c12 [Genistein] | 0.975 ± 0.05 | 0.58 ± 0.32
O=c1cc[nH]c(=O)[nH]1 [Uracil] | 0.909 ± 0.021 | 0.701 ± 0.11
CNC(=O)C(NC(=O)C(CC(C)C)C(O)C(=O)NO)C(C)(C)C (configuration not stated) [Marimastat (BB-2516)] | 0.915 ± 0.038 | 1.14 ± 0.19
CCOC(=O)c1ccc(OC(=O)CCCCCNC(=N)N)cc1.CS(=O)(=O)O [Gabexate Mesylate] | 1.14 ± 0.069 | 0.801 ± 0.071
CN(C)C(=O)COC(=O)Cc1ccc(OC(=O)c2ccc(NC(=N)N)cc2)cc1.CS(=O)(=O)O [Camostat Mesilate] | 0.986 ± 0.098 | 1.13 ± 0.049
CN(C)c1nc(N(C)C)nc(N(C)C)n1 [Altretamine] | 1.25 ± 0.047 | 1.06 ± 0.036
CCCCC(CC)CN1CN(CC(CC)CCCC)CC(C)(N)C1 (configuration not stated) [Hexetidine] | 1.58 ± 0.49 | 1.15 ± 0.07
CC(C)c1nc(N(C)S(C)(=O)=O)nc(-c2ccc(F)cc2)c1/C=C/C(O)CC(O)CC(=O)O (configuration not stated) [Rosuvastatin] | 1.56 ± 0.24 | 1.12 ± 0.1
CNC1CCC(c2ccc(Cl)c(Cl)c2)c2ccccc21.Cl (configuration not stated) [Sertraline HCl] | 0.338 ± 0.063 | 0.664 ± 0.35

SMILES | cell viability (IL-6-GFP PC-9GR) | cell viability (IL-6-GFP PC-9)
CCCCCCCCc1ccc(CCC(N)(CO)CO)cc1 [Fingolimod] | 0.513 ± 0.18 | 0.924 ± 0.37
O=C([O-])Cc1ccccc1Nc1c(Cl)cccc1Cl.[Na+] [Diclofenac Sodium] | 1.3 ± 0.039 | 1.09 ± 0.084
CC(C)C1C(=O)NC(CCCNC(=N)N)C(=O)NCC(=O)NC(CC(=O)O)C(=O)NC(Cc2ccccc2)C(=O)N1C.O=C(O)C(F)(F)F (configuration not stated) | 1.13 ± 0.28 | 1.26 ± 0.087
CC(=O)[N-]S(=O)(=O)c1ccc(N)cc1.[Na+] [Sulfacetamide Sodium] | 0.982 ± 0.12 | 1.1 ± 0.014
CCC1(O)C(=O)OCc2c1cc1n(c2=O)Cc2cc3c(CN(C)C)c(O)ccc3nc2-1.Cl (configuration not stated) [Topotecan HCl] | 0.451 ± 0.033 | 0.355 ± 0.11
CN1C2=CC(=O)/C(=N\NC(N)=O)C=C2CC1S(=O)(=O)[O-].[Na+] (configuration not stated) [Carbazochrome sodium sulfonate (AC-17)] | 1.16 ± 0.028 | 1.04 ± 0.16
COc1c2occc2c(OC)c2c(=O)cc(C)oc12 [Khellin] | 0.831 ± 0.16 | 0.888 ± 0.17
C#Cc1cccc(Nc2ncnc3cc4c(cc23)OCCOCCOCCO4)c1 [Icotinib] | 1.18 ± 0.048 | 0.58 ± 0.11
O=c1ccc2ccc(O)c(O)c2o1 [Daphnetin] | 1.303 ± 0.0056 | 1.17 ± 0.18
Cn1nnc2c(C(N)=O)ncn2c1=O [Temozolomide] | 1.18 ± 0.04 | 0.6981 ± 0.0048
Cl.O=C1NCC2(CCN(CCc3ccccc3)CC2)O1 [Fenspiride HCl] | 1.02 ± 0.044 | 1.24 ± 0.015
CCC(C(=O)O)c1ccc(N2Cc3ccccc3C2=O)cc1 (configuration not stated) [Indobufen] | 0.908 ± 0.059 | 1.11 ± 0.049
Nc1nc(=S)c2[nH]cnc2[nH]1 [Thioguanine] | 1.37 ± 0.42 | 1.2 ± 0.061
COC(=O)c1cc(OC)c2c(c1-c1c(CO)cc(OC)c3c1OCO3)OCO2 [Bicyclol] | 1.16 ± 0.29 | 0.934 ± 0.097
Nc1ccn(C2OC(CO)C(O)C2(F)F)c(=O)n1 (configuration not stated) [Gemcitabine] | 0.5847 ± 0.0053 | 0.5589 ± 0.0046
Cl.O=C(OCC(O)CO)c1ccccc1Nc1ccnc2cc(Cl)ccc12 (configuration not stated) [Glafenine HCl] | 1.04 ± 0.32 | 1.05 ± 0.25
C1N2CN3CN1CN(C2)C3 [Methenamine] | 1.09 ± 0.19 | 0.9499 ± 0.009
Cc1c(Cl)cccc1Nc1ccccc1C(=O)O [Tolfenamic Acid] | 1.39 ± 0.44 | 1.18 ± 0.046
Nc1nc(CC(=O)Nc2ccc(CCNCC(O)c3ccccc3)cc2)cs1 (configuration not stated) [Mirabegron] | 1.09 ± 0.19 | 0.791 ± 0.035
CN(C(=O)c1c(O)c2ccccc2n(C)c1=O)c1ccccc1 [Roquinimex] | 0.937 ± 0.35 | 1.15 ± 0.038
CN1CCC(NC(=O)Nc2ccc(C#N)cc2)CC1c1nc2ccccc2[nH]1 (configuration not stated) | 0.848 ± 0.016 | 1.21 ± 0.033
Cc1cc(Nc2ncc(Cl)c(Nc3ccccc3S(=O)(=O)C(C)C)n2)c(OC(C)C)cc1C1CCNCC1 [Ceritinib (LDK378)] | 0.091 ± 0.015 | 0.0667 ± 0.041
